These results are taken from PubChem BioAssay (NCI).

Compounds without any hit were thinned out: in the full panel of roughly 83,000, 20% have a hit.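 Cell lines were cultured in 96-well plates, exposed to a single compound concentration, and assessed for percent growth 48 hours later.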 A number with no mark means an inactive call. Activity calls are given as the source filed them. Rule for the calls: active = growth percent below 10; inactive = the rest.

Holding throughout (test): NCI-60 one-dose screen, 48 h (100 = growth as untreated, 0 = no growth, -100 = all killed)
Common to all, as to settings: 10 µM unless noted

For test [1], the system named is NCI-H23 lung.
In test [2] the test system is NCI-H226 lung.
Test [3] has as its system NCI-H322M lung.
Test [4] relates to HOP-62 NSCLC.
Test [5] relates to NCI-H460 lung.
Test [6] has as its system HOP-92 NSCLC.
The test system of test [7] is NCI-H522 lung.
In test [8] the test system is A549/ATCC NSCLC.
Test [9] deals with 786-0 renal.
Test [10] relates to COLO 205 colon.
Test [11] concerns DU-145 prostate.
The subject of test [12] is K-562 leukemia.
For test [13], the system named is MALME-3M melanoma.
Test [14] has as its system MDA-MB-231 breast.
Test [15] relates to RXF 393 renal.
Test [16] concerns SF-268 CNS.
In test [17] the test system is SF-295 CNS.
In test [18] the test system is SF-539 CNS.
Test [19] relates to UACC-257 melanoma.
The subject of test [20] is M14 melanoma.

As to `CC1(C)CC[C@]2(C(=O)O)CC[C@]3(C)C(=CC[C@@H]4[C@@]5(C)C/C(=C/c6cccnc6)[C@H](O)C(C)(C)[C@@H]5CC[C@]43C)[C@@H]2C1`, the growth in test [1] was 6.1% [100 µM] (active); in [2] it was -23% [100 µM] (active); in [3] it was -17% [100 µM] (active); in test [4], -2.51% [100 µM] (active); in [5] it was -16.7% [100 µM] (active); in [6], -21.8% [100 µM] (active). The growth in [7] was -8.98% [100 µM] (active); in test [8], 5.82% [100 µM] (active); in [9], 5.39% [100 µM] (active); in test [10], -73% [100 µM] (active); in test [11], 5.35% [100 µM] (active); in test [12] it was 9.27% [100 µM] (active). The growth in test [13] was -30.1% [100 µM] (active); in [14], -24.3% [100 µM] (active); in test [15] it was -37.4% [100 µM] (active); in [16] it was 22.4% [100 µM]; in test [17], -7.25% [100 µM] (active); in [18], -26.8% [100 µM] (active). Moreover, the growth in [19] is -8.97% [100 µM] (active); in test [20], 3.32% [100 µM] (active).

In the case of `CCn1cc(-c2[nH]c(=S)ncc2-c2ccc(Cl)cc2)c(-c2ccc(Br)cc2)n1`, the growth in [1] was 85.8%; in test [2] it was 94%; in test [3], 96.5%; in test [4], 61.6%; in test [5] it was 58.5%; in test [6], 104%. In addition, the growth is 58.5% in test [7]; 72.2% in test [8]; 101% in test [9]; 94% in [10]; 100% in test [11]; 120% in test [12]. Further, the growth in test [13] was 108%; in test [14] it was 89.1%; in test [15], 109%; in test [16], 75.1%; in test [17], 68.4%; in test [18], 87.5%. The growth in test [19] is 84.8%; in [20], 66.7%.

As to `CC(C)=CCC[C@](C)(O)[C@H]1CC[C@]2(C)[C@@H]1CC[C@@H]1[C@@]3(C)CC/C(=N/O)C(C)(C)[C@@H]3CC[C@]12C`, the growth in [1] was -56.9% [100 µM] (active); in test [2], 11.3% [100 µM]; in test [3], -1.07% [100 µM] (active); in test [4], -50.9% [100 µM] (active); in [5], -7.45% [100 µM] (active); in [6], -62% [100 µM] (active). Moreover, the growth in test [7] was -28.9% [100 µM] (active); in test [8] it was -70.4% [100 µM] (active); in test [9], -21.1% [100 µM] (active); in test [10], -43.5% [100 µM] (active); in test [11] it was -15.4% [100 µM] (active); in test [12] it was 10.9% [100 µM]. Also, the growth in test [13] is -69.7% [100 µM] (active); in test [14], -34.2% [100 µM] (active); in [15], -32.5% [100 µM] (active); in test [16] it was 11.5% [100 µM]; in [17], -66.5% [100 µM] (active); in [18] it was -53.9% [100 µM] (active). The growth is 19.8% [100 µM] in test [19] and -13.6% [100 µM] (active) in [20].

Take `Cn1cc(-c2nnc(-c3cn(C)c4ncccc34)s2)c2ccccc21`: the growth was 84.6% in test [1]; 96% in [2]; 92.7% in [3]; 65.8% in [4]; 75.1% in test [5]; 30.2% in test [6]. The growth in [7] is 32.1%; in test [8], 57.6%; in [9] it was 78.4%; in [10], 64.1%; in test [11] it was 73.6%; in [12], 27.8%. Besides, the growth is 29.1% in test [13]; 40.2% in test [14]; 78.4% in test [15]; 72.1% in test [16]; 47.7% in test [17]; 45.8% in test [18]. The results for the growth in test [19] and in test [20] were 96.1% and 92.8%, respectively.

As to `CC(C)c1ccc(C(=O)Nc2nc3ccc(O)cc3s2)cc1`, the growth in test [1] is 51.4%; in [2], 66.6%; in [3], 62.2%; in [4], 93.1%; in [5], 3.97% (active); in [6] it was 50%. For the same compound, the growth in test [7] is 39.6%; in test [8] it was 33.5%; in [9] it was 0.538% (active); in test [10], 33%; in test [11], 42.1%; in test [12], -1.97% (active). For the same compound, the growth was 26.3% in [13]; 73% in test [14]; 67.3% in [15]; 51.5% in test [16]; -36.4% (active) in [17]; -21.9% (active) in test [18]. Moreover, the growth in test [19] is 25.9%; in test [20], 3.05% (active).

As for `Cc1cnc(N)nc1OCCNC(=O)c1cccc(-c2ccc(S(=O)(=O)Nc3ccc4c(c3)N(C(=O)C3CC3)CCC4)cc2)c1`, the growth in test [1] was 72.4%; in test [2] it was 72%; in [3], 87.5%; in [4], 79.8%; in [5], 75.4%; in [6], 41%. The growth in [7] was 70.1%; in test [8], 79.7%; in test [9], 82.3%; in test [10], 99.1%; in [11] it was 90.2%; in test [12] it was 58.8%. The growth was 120% in test [13]; 89.5% in test [14]; 88.3% in test [15]; 74.5% in [16]; 77.9% in [17]; 92% in test [18]. In addition, the growth was 84.1% in test [19] and 80.1% in test [20].

Take `CCOc1ccccc1/C=N\Nc1ccc(S(=O)(=O)c2ccc(N/N=C/c3ccccc3OCC)cc2)cc1`: the growth in test [1] was 95.7%; in test [2], 79.5%; in [3], 92.1%; in test [4] it was 93%; in [5] it was 98.6%; in test [6], 88.9%. Also, the growth was 95.2% in test [7]; 96.7% in test [8]; 103% in test [9]; 114% in test [10]; 109% in test [11]; 87.9% in test [12]. The growth is 98% in test [13]; 87.8% in test [14]; 112% in [15]; 88.3% in test [16]; 92.9% in test [17]; 90.8% in test [18]. Moreover, the figures for the growth in [19] and in test [20] were 100% and 96.9%, respectively.

On to `C=C(C)[C@@H]1CC[C@]2(C(=O)NCCNCCNCCN)CC[C@]3(C)[C@H](CC[C@@H]4[C@@]5(C)CC[C@H](O)C(C)(C)[C@@H]5CC[C@]43C)[C@@H]12`, for which the growth was -51.7% [100 µM] (active) in [1]; -23.6% [100 µM] (active) in test [2]; -83.8% [100 µM] (active) in test [3]; -69.1% [100 µM] (active) in test [4]; -100% [100 µM] (active) in [5]; -65.4% [100 µM] (active) in [6]. Besides, the growth in [7] was -57.8% [100 µM] (active); in [8], -64.6% [100 µM] (active); in test [9] it was -83.5% [100 µM] (active); in test [10], -19.5% [100 µM] (active); in test [11] it was -8.34% [100 µM] (active); in test [12], -15.8% [100 µM] (active). The growth in test [13] was -100% [100 µM] (active); in [14], -56.9% [100 µM] (active); in test [15], -82.9% [100 µM] (active); in test [16], -31% [100 µM] (active); in test [17], -84.7% [100 µM] (active); in test [18] it was -100% [100 µM] (active). Further, the values for the growth in [19] and in test [20] were -39.6% [100 µM] (active) and -31% [100 µM] (active), respectively.

Turning to `C[C@@H]1C[C@H]2C(=O)O[C@@H](C)[C@H](NC(=O)[C@H](Cc3cc(F)cc(F)c3)NC(=O)Nc3ccc(C4CC4)cc3F)C(=O)N3CCC[C@H]3C(=O)N3CCCC[C@H]3C(=O)N[C@@H](C)C(=O)N2C1`, the growth in test [1] is 28.7%; in test [2], 19.8%; in test [3], 45.4%; in test [4] it was 27.8%; in [5], 13.6%; in [6] it was 3.54% (active). Further, the growth was 19.4% in [7]; 18.3% in test [8]; 20% in test [9]; -33.2% (active) in test [10]; 21.8% in test [11]; 17.5% in test [12]. The growth in test [13] is 18.5%; in test [14] it was -14.4% (active); in test [15], -1.09% (active); in test [16], 22.5%; in [17], -1.67% (active); in test [18], 24.7%. Moreover, the growth in [19] is 6.5% (active); in test [20], 10.7%.

As for `C=C(C)[C@@H]1CC[C@]2(C(N)=O)CC[C@]3(C)[C@H](CC[C@@H]4[C@@]5(C)C/C(=C/c6cccnc6)[C@H](O)C(C)(C)[C@@H]5CC[C@]43C)[C@@H]12`, the growth is 28.1% [100 µM] in test [1]; 22.8% [100 µM] in test [2]; 35.6% [100 µM] in test [3]; 27.5% [100 µM] in test [4]; 5.04% [100 µM] (active) in test [5]; 23.4% [100 µM] in test [6]. For the same compound, the growth in test [7] was 8.63% [100 µM] (active); in [8], 23.1% [100 µM]; in [9], 22.7% [100 µM]; in test [10], -36.6% [100 µM] (active); in [11], 38.2% [100 µM]; in test [12] it was 5.36% [100 µM] (active). Besides, the growth is 5.89% [100 µM] (active) in test [13]; 28.9% [100 µM] in test [14]; 13.4% [100 µM] in test [15]; 45.6% [100 µM] in test [16]; 23.9% [100 µM] in [17]; 25.1% [100 µM] in [18]. The growth in test [19] is 38% [100 µM]; in test [20] it was 33.8% [100 µM].
